# Results as given in PubChem BioAssay (NCATS).
# Results filed as inconclusive are left out. Entries that show only a call come without a potency. Active and inactive are the calls of the source. Unless noted, the call rests on the fitted dose curve; in most records, active means well fitted curve in the direction sought with a large enough effect; inconclusive means small, poorly fitted or top-dose-only effect, or another doubt; inactive means no such curve, though single readings can be large; an effect the other way counts as inactive or inconclusive.
# Legend:
# [1] = Cell Viability - LYMP2-004 (AID 966); further: nearly all actives have a fitted effect of over 65% in size
# In short: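 qHTS cytotoxicity: human lymphoblastoid line, 24 hr compound treatment, 37 C, complete medium. Viability read as cellular ATP via luciferase luminescence; tetraoctylammonium bromide served as positive control.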
# [2] = Cell Viability - LYMP2-005 (AID 967); further: series mostly up to about 92 µM
# In short: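 Acute cytotoxicity is scored as a concentration-dependent drop in intracellular ATP in human lymphoblastoid LYMP2-005 cells after 24 h compound treatment. ATP is quantified by luciferase luminescence, and AC50 is derived by Hill-equation modelling.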
# [3] = Cell Viability - LYMP2-009 (AID 968); further: series mostly up to about 92 µM; nearly all actives have a fitted effect of over 55% in size
# [4] = Cell Viability - LYMP2-011 (AID 969); further: nearly all actives have a fitted effect of over 60% in size
# In short: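 In this qHTS cytotoxicity format, compounds are tested across concentrations on human lymphoblastoid cells in complete medium for 24 hours at 37 C. Viability is taken as cellular ATP measured by luciferase luminescence.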
# [5] = Cell Viability - LYMP2-013 (AID 970); further: series mostly up to about 92 µM; nearly all actives have a fitted effect of over 55% in size
# In short: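 Cytotoxicity is scored as a concentration-dependent drop in intracellular ATP in human lymphoblastoid cells after 24 hr compound exposure at 37 C. ATP is quantified by luciferase luminescence, and AC50 values come from Hill-equation modeling.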
# [6] = Cell Viability - LYMP2-015 (AID 971); further: nearly all actives have a fitted effect of over 55% in size
# In short: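 Cells are seeded at 2500 per well and incubated 5 hr at 37 C. Compounds are added across a concentration series for 24 hr at 37 C. CellTiter-Glo is added, and luminescence is read after 30 min at room temperature.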
# [7] = Cell Viability - LYMP2-017 (AID 972); further: series mostly up to about 92 µM; nearly all actives have a fitted effect of over 55% in size
# In short: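 Cytotoxicity is scored as a concentration-dependent drop in cellular ATP in a human lymphoblastoid line after 24 hr treatment at 37 C. Values are AC50s from Hill-equation modelling.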
# [8] = Cell Viability - LYMP2-021 (AID 974)
# In short: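 Loss of cellular ATP, measured with a luciferase-based CellTiter-Glo readout, serves as the toxicity signal in human lymphoblastoid cells treated for 24 hours at 37 C. Potency is reported as AC50 from a standard Hill model.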
# [9] = Cell Viability - LYMP2-023 (AID 975)
# In short: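 Steps: seed 2500 human lymphoblastoid cells per well, incubate 5 hr at 37 C, add compound for 24 hr at 37 C, add CellTiter-Glo, hold 30 min at room temperature, read luminescence. AC50 derived by Hill modelling.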
# [10] = Cell Viability - LYMP2-025 (AID 976); further: series mostly up to about 92 µM
# In short: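 Acute cytotoxicity is scored as a concentration-dependent fall in intracellular ATP, measured by luciferase luminescence, in human lymphoblastoid LYMP2-025 cells exposed to compound for 24 hours at 37 C. AC50 values come from standard Hill fits.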
# [11] = Cell Viability - LYMP2-002 (AID 977);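 further: series mostly up to about 92 µM; compound exposure lasted 24 h at 37 °C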
# In short: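 Human lymphoblastoid cells (2500/well) in complete medium were preincubated 5 hr at 37 C, then exposed to compounds for 24 hr at 37 C. Intracellular ATP was read by CellTiter-Glo luminescence; AC50 came from Hill-equation concentration-response fits.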
# [12] = Cell Viability - LYMP2-006 (AID 978); further: series mostly up to about 92 µM; nearly all actives have a fitted effect of over 60% in size
# In short: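 Cells are seeded at 2500 per well and rested 5 hr at 37 C. Compounds are added across a concentration series for 24 hr at 37 C, after which ATP is quantified by luciferase luminescence.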
# [13] = Cell Viability - LYMP2-007 (AID 979);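 further: cells exposed to compound for 24 h before reading; nearly all actives have a fitted effect of over 60% in size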
# In short: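 Cells are seeded at 2500 per well and rested 5 hr. Compounds are then added over a concentration series for 24 hr at 37 C. CellTiter-Glo is added for 30 min at room temperature before luminescence reading.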
# [14] = Cell Viability - LYMP2-008 (AID 980); further: nearly all actives have a fitted effect of over 60% in size
# In short: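 Cells seeded at 2500/well and rested 5 hr at 37 C; compounds added over a concentration range and incubated 24 hr at 37 C; CellTiter-Glo added, 30 min at room temperature; luminescence read and AC50 fitted with Hill model.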
# [15] = Cell Viability - LYMP2-010 (AID 981); further: nearly all actives have a fitted effect of over 55% in size
# In short: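 Steps: seed 2500 LYMP2-010 cells per well; incubate 5 hr at 37 C; add compound; incubate 24 hr at 37 C; add CellTiter-Glo, wait 30 min at room temperature; read luminescence. Concentration-response fitted to Hill equation for AC50.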
# [16] = Cell Viability - LYMP2-012 (AID 982)
# [17] = Cell Viability - LYMP2-014 (AID 983); further: series mostly up to about 92 µM; nearly all actives have a fitted effect of over 50% in size
# In short: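 Cells are plated at 2500/well and left 5 hr at 37 C. Compounds are added across a concentration range and incubated 24 hr at 37 C in complete medium. CellTiter-Glo is added, and luminescence is read after 30 min at room temperature.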
# [18] = Cell Viability - LYMP2-016 (AID 984); further: nearly all actives have a fitted effect of over 55% in size
# In short: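 Cells were seeded at 2500 per well and rested 5 hr before a 24 hr compound exposure at 37 C. Viability was then gauged as cellular ATP by luciferase luminescence, with AC50 values fitted to the Hill equation.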
# [19] = Cell Viability - LYMP2-018 (AID 985); further: nearly all actives have a fitted effect of over 50% in size
# In short: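 Seed 2500 lymphoblastoid cells per well, incubate 5 hr at 37 C, add compound and incubate 24 hr at 37 C, add CellTiter-Glo, wait 30 min at room temperature, then read luminescence.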
# [20] = Cell Viability - LYMP2-020 (AID 986)
# In short: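 Seed 2500 cells per well and incubate 5 hr at 37 C. Add compounds at a concentration series and incubate 24 hr at 37 C. Add CellTiter-Glo, wait 30 min at RT, read luminescence, and fit a Hill curve for AC50.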
# [21] = Cell Viability - LYMP2-022 (AID 987); further: nearly all actives have a fitted effect of over 55% in size
# In short: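 Cells were seeded at 2500 per well, rested 5 hr at 37 C, and treated with titrated compounds for 24 hr at 37 C. Cellular ATP was then quantified by luciferase luminescence, and AC50 values were derived from Hill-modelled concentration-response curves.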
# [22] = Cell Viability - LYMP2-024 (AID 988); further: nearly all actives have a fitted effect of over 60% in size
# In short: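 qHTS cytotoxicity, human lymphoblastoid line, complete medium; 24 h cpd treatment, 37 C; CellTiter-Glo ATP luminescence readout; tetraoctylammonium bromide positive control; AC50 via Hill fit.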
# [23] = Cell Viability - LYMP2-026 (AID 989); further: nearly all actives have a fitted effect of over 50% in size
# In short: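 Cells are seeded at 2500 per well and held 5 hr at 37 C. Compounds are added in concentration series for 24 hr, then CellTiter-Glo reagent is applied and luminescence read.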
# [24] = Cell Viability - LYMP1-002 - Assay at 24 hr (AID 993)
# In short: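 Acute toxicity is measured as concentration-dependent loss of cellular ATP in a human lymphoblastoid line (Coriell LYMP1-002) after 24 h treatment in complete medium. ATP is quantified by luciferase luminescence and AC50 derived by Hill modelling.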
# [25] = Cell Viability - LYMP1-002 - Assay at 40 hr (AID 994); further: nearly all actives have a fitted effect of over 60% in size
# In short: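 Cells are plated at 2500 per well and rested 5 hr at 37 C. Compounds are added and incubated 40 hr at 37 C. CellTiter-Glo reagent is added for 30 min at room temperature before luminescence is read.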
# [26] = biological target: ATP-dependent 6-phosphofructokinase (Trypanosoma brucei brucei) (UniProt O15648); test: qHTS Assay to Find Inhibitors of T. brucei phosphofructokinase: hit validation (AID 492961);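 further: luminescence reports ADP formed as PFK phosphorylates fructose-6-phosphate with ATP; series mostly up to about 51 µM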
# Chain of ATP-dependent 6-phosphofructokinase (Trypanosoma brucei brucei) (O15648 whole entry, looked up): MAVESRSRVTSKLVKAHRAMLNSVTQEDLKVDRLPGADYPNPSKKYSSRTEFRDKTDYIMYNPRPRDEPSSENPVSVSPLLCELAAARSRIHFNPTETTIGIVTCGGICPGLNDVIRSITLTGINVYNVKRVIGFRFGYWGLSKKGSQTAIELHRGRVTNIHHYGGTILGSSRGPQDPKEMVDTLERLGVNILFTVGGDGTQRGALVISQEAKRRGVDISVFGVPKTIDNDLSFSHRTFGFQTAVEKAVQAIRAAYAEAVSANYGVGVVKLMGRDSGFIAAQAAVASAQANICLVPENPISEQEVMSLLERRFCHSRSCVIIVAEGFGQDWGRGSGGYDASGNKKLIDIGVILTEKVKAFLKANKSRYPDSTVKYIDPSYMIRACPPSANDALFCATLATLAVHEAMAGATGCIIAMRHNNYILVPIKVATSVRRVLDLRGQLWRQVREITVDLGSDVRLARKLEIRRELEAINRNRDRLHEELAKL
# In short: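 ADP-Glo luminescence read-out of ADP formed by 1.25 nM PFK from 0.1 mM ATP and 0.5 mM F6P (TEA pH 8.0, 45 min, RT). Compounds titrated; activity normalized to no-enzyme and full-enzyme controls.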
# [27] = biological target: Ubiquitin carboxyl-terminal hydrolase 1 (Homo sapiens) (UniProt O94782); test: Inhibitors of USP1/UAF1: Pilot qHTS (AID 504865);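 further: rhodamine fluorescence freed from ubiquitin-rhodamine substrate followed over time; top concentration of the series differs between compounds; nearly all actives have a fitted effect of over 35% in size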
# In short: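 In 50mM HEPES pH 7.8 containing 0.5mM EDTA, 1mM TCEP, 0.1 mg/ml BSA and 0.01% Tween-20, 1nM USP1/UAF1 is exposed to compound for 15 min, then Ub-Rho (150nM final) is added and fluorescence is read over time.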
# [28] = biological target: Estrogen receptor (Homo sapiens) (UniProt P03372); test: qHTS assay for small molecule antagonists of estrogen receptor alpha signaling (AID 588513; active means well fitted curve in the direction sought with a large enough effect in the signal ratio, with a control signal flat, not every such curve was filed as active; the % refers to the signal ratio)
# Chain of Estrogen receptor (Homo sapiens) (P03372 whole entry, looked up): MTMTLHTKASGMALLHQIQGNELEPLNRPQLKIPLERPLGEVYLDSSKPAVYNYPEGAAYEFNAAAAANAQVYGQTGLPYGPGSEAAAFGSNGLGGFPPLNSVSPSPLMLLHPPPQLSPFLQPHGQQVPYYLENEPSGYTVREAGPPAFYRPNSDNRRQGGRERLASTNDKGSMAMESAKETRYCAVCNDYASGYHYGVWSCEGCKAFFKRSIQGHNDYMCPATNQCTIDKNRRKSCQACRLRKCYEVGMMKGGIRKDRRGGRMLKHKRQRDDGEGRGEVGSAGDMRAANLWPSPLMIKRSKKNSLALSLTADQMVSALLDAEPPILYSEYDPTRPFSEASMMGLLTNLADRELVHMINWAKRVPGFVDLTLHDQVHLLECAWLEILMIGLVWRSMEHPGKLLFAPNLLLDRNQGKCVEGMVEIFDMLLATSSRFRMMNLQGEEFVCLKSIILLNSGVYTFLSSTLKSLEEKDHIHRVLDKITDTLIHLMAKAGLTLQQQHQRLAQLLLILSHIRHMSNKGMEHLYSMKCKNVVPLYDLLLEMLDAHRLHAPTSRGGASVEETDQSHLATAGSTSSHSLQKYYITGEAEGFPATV
# In short: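 Fluorescence from CCF4 substrate after 2 h at room temperature gave reporter activity; cells had been exposed to compound and 0.5nM 17-beta-estradiol for 18 h at 37 C. Hill-equation fitting yielded IC50 and maximal response.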
# [29] = biological target: Estrogen receptor (Homo sapiens) (UniProt P03372); test: qHTS assay for small molecule agonists of estrogen receptor alpha signaling (AID 588514; calls by dose curve; further: nearly all actives have a fitted effect of over 70% in size)
# In short: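 Efficacy is expressed against 20 nM 17-beta-estradiol (100%) and DMSO basal (0%); EC50 from Hill equation. Assay: beta-lactamase reporter in ER-alpha-UAS-bla HEK 293 cells, 18 h compound incubation, CCF4 detection.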
# [30] = biological target: Bile acid receptor (Homo sapiens) (UniProt Q96RI1); test: qHTS assay for small molecule antagonists of farnesoid X receptor signaling (AID 588526; calls by dose curve)
# Chain of Bile acid receptor (Homo sapiens) (Q96RI1 whole entry, looked up): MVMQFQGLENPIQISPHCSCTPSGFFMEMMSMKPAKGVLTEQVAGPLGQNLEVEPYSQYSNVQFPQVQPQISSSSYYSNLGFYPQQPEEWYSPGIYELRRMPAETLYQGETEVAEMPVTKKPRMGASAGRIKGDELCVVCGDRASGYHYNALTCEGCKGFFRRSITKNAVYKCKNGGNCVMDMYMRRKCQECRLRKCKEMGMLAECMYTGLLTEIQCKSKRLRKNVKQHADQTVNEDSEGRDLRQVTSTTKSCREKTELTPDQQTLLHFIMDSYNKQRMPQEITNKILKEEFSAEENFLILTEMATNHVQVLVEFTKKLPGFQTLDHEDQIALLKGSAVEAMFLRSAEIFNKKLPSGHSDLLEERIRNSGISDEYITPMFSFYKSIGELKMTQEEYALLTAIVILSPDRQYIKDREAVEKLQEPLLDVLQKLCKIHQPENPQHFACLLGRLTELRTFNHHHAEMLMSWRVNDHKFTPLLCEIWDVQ
# In short: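 Beta-lactamase reporter antagonist mode: HEK293T FXR-UAS-bla cells, titrated compound, CDCA stimulation, 16 h 37 C, CCF4 dye 2 h RT. Data normalized to CDCA 50 uM and DMSO; Hill-fit IC50.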
# [31] = biological target: Glucocorticoid receptor (Homo sapiens) (UniProt P04150); test: qHTS assay for small molecule antagonists of glucocorticoid receptor signaling (AID 588533; active means well fitted inhibition curve with a large enough effect in the signal ratio, with a control signal flat, not every such curve was filed as active; the % refers to the signal ratio;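 further: cells stimulated with 2 nM dexamethasone as agonist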)
# In short: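 Antagonist-mode qHTS: compound titrations added to GRE-bla HeLa cells, then dexamethasone 2 nM final; 18 h, 37 C. CCF4 FRET fluorescence normalized to dexamethasone and DMSO; IC50 from Hill fit.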
# [32] = biological target: Peroxisome proliferator-activated receptor gamma (Homo sapiens) (UniProt P37231); test: qHTS assay for small molecule agonists of peroxisome proliferator-activated receptor gamma signaling (AID 588536; active means well fitted curve in the direction sought with a large enough effect in the signal ratio, with a control signal flat, not every such curve was filed as active; the % refers to the signal ratio)
# Chain of Peroxisome proliferator-activated receptor gamma (Homo sapiens) (P37231 whole entry, looked up): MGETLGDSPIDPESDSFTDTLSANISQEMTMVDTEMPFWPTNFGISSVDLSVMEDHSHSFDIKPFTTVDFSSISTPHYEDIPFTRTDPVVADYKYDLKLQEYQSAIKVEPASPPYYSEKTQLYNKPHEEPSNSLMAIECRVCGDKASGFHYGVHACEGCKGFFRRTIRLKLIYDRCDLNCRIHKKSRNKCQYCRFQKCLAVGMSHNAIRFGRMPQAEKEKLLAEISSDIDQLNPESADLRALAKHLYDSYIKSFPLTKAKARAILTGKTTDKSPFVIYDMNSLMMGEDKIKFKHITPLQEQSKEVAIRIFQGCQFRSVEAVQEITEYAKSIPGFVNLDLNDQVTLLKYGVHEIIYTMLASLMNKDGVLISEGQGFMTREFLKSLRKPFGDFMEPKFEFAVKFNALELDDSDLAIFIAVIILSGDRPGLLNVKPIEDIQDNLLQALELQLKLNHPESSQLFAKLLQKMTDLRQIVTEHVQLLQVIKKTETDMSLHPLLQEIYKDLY
# In short: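 Cells were plated and held 6–6.5 h at 37 C, then compounds were added as a titration series. After a further 16 h, CCF4 dye was loaded for 2 h at room temperature and emission at 460/530 nm recorded.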
# [33] = qHTS assay for small molecule agonists of retinoid X receptor alpha signaling (AID 588544; calls by dose curve); details: HEK293T RXRa-UAS-bla, beta-lactamase reporter, 18 h; 530 nm emission
# [34] = biological target: Retinoic acid receptor RXR-alpha (Homo sapiens) (UniProt P19793); test: as above
# Chain of Retinoic acid receptor RXR-alpha (Homo sapiens) (P19793 whole entry, looked up): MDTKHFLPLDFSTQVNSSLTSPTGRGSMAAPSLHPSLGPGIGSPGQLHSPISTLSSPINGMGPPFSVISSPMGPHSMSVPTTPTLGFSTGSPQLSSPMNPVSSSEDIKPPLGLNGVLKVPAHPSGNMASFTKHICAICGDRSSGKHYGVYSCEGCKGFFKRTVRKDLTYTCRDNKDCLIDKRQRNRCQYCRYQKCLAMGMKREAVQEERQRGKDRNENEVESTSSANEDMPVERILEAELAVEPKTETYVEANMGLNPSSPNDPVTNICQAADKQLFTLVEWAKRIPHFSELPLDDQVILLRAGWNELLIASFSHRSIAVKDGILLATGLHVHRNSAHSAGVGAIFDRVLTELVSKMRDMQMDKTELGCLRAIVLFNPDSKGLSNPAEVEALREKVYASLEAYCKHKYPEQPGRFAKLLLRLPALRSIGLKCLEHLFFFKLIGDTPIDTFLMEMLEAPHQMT
# [35] = biological target: Thyroid hormone receptor beta (Homo sapiens) (UniProt P10828); test: qHTS assay for small molecule agonists of thyroid hormone receptor beta signaling (AID 588545; calls by dose curve)
# Chain of Thyroid hormone receptor beta (Homo sapiens) (P10828 whole entry, looked up): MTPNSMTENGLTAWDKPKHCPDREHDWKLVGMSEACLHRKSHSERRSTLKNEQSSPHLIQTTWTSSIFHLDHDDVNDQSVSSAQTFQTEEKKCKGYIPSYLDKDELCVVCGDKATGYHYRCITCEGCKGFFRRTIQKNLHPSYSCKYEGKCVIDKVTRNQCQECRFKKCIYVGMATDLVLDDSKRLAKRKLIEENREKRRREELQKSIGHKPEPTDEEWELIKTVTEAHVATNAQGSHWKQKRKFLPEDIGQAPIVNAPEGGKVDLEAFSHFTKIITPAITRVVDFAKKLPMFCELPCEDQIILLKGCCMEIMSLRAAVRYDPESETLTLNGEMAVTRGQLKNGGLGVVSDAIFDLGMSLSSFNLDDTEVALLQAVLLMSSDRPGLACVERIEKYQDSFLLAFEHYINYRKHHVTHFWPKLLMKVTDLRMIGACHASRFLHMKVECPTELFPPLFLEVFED
# In short: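 TR-UAS-bla-GripTite HEK 293 cells in medium with 2% charcoal/dextran FBS, 0.1 mM NEAA and 1 mM sodium pyruvate were treated with titrated compounds for 18 hrs at 37 C. Beta-lactamase reporter was read with CCF4 dye (ex 405, em 460/530 nm); EC50 from Hill fits.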
# [36] = biological target: Thyroid hormone receptor beta (Homo sapiens) (UniProt P10828); test: qHTS assay for small molecule antagonists of thyroid hormone receptor beta signaling (AID 588547; active means well fitted inhibition curve with a large enough effect in the signal ratio, with a control signal flat, not every such curve was filed as active; the % refers to the signal ratio;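 further: cells stimulated with 0.4 nM T3 agonist during compound exposure; series mostly up to about 77 µM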); details: TR-UAS-bla HEK293, beta-lactamase ratio, antagonist mode, 18 h
# In short: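 Inhibition of T3-driven (0.4nM final) beta-lactamase reporter activity was measured over 0.59 nM to 92 uM compound after 18 h at 37 C. The cells were GripTite HEK293 TR-UAS-bla in charcoal/dextran-stripped serum, with CCF4 ratio read-out and IC50 from Hill fits.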
# [37] = biological target: Voltage-gated inwardly rectifying potassium channel KCNH2 (Homo sapiens) (UniProt Q12809); test: qHTS Assay for Small Molecule Inhibitors of the Human hERG Channel Activity (AID 588834);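 further: top concentration of the series differs between compounds; lower thallium flux fluorescence means stronger hERG block; nearly all actives have a fitted effect of over 50% in size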
# Chain of Voltage-gated inwardly rectifying potassium channel KCNH2 (Homo sapiens) (Q12809 whole entry, looked up): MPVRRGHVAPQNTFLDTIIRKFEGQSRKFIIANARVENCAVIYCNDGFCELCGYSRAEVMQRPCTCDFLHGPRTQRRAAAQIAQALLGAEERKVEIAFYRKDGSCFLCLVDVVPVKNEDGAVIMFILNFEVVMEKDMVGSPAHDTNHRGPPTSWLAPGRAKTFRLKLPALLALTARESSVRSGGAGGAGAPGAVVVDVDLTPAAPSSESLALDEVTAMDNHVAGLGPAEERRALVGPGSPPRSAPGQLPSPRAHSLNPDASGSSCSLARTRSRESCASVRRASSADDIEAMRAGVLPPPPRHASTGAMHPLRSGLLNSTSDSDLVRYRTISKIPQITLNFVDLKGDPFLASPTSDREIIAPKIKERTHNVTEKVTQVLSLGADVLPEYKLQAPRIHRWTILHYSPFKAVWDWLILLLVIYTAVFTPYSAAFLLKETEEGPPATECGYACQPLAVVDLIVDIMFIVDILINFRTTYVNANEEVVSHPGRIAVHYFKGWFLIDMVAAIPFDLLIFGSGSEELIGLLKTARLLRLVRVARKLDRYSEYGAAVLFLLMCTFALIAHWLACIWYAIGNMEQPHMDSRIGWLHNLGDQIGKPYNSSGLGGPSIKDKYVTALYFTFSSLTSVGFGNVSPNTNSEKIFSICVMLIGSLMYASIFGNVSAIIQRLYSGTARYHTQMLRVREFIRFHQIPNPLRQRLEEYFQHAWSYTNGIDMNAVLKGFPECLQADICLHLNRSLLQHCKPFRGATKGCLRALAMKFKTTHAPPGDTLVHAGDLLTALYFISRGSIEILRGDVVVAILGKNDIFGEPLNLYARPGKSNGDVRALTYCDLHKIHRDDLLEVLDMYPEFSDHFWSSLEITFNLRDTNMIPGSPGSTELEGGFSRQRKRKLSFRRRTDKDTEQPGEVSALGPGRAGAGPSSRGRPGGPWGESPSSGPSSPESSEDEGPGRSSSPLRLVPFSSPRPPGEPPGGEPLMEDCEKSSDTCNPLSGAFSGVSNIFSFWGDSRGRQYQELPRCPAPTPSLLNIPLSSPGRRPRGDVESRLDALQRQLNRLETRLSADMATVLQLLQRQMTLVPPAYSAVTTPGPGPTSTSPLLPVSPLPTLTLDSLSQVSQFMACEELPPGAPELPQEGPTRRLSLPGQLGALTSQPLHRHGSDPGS
# In short: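 Step 1: BacMam hERG transduction of U2OS, 4 hrs RT. Step 2: overnight 37 °C, plate 2000 cells/well, 4 hr. Step 3: FluxOR load, compound 10 min, stimulate, read fluorescence.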
# [38] = biological target: Luciferin 4-monooxygenase (Photinus pyralis) (UniProt P08659); test: Biochemical firefly luciferase enzyme assay for NPC (AID 624030);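 further: purified P. pyralis luciferase at 10 nM with luciferin and ATP substrate; series mostly up to about 59 µM; nearly all actives have a fitted effect of over 70% in size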
# Chain of Luciferin 4-monooxygenase (Photinus pyralis) (P08659 whole entry, looked up): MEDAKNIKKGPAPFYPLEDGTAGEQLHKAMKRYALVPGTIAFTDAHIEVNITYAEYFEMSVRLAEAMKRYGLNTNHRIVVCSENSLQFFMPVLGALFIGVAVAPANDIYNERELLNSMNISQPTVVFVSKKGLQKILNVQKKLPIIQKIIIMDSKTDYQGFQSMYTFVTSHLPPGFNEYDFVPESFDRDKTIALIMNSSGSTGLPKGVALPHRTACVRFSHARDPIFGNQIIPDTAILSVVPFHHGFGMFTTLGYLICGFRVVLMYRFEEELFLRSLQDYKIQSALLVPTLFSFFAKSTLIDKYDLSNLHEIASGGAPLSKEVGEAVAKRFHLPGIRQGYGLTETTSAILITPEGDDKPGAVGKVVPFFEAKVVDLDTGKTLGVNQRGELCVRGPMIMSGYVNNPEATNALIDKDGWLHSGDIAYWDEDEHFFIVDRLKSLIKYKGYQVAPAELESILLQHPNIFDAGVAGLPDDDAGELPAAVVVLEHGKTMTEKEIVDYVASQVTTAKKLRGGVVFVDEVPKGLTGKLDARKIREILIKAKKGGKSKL
# In short: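 Direct inhibition of firefly luciferase enzyme (10 nM final, 50 mM Tris Acetate) assessed by luminescence within 5 minutes. Percent activity scaled between DMSO and PTC124 positive control, with concentration-effect curves classified by fit quality and response.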
# [39] = S16 Schwann cell viability assay (CellTiter-Glo assay) (AID 624031);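 further: native untransfected S16 rat Schwann cells; series mostly up to about 58 µM; nearly all actives have a fitted effect of over 70% in size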
# In short: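 Counter-screen for cytotoxicity: parental S16 rat Schwann cells lacking the PMP22 reporters, treated 24 h with compound, viability from cellular ATP by CellTiter-Glo luminescence, normalized to DMSO (0%) and no-cell wells.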
structure (smiles),measurement,setting,value
C[C@@H]1[C@H](O)[C@@H](C)/C=C/C=C/C=C/C=C/C=C/C=C/C=C/[C@H](O[C@@H]2O[C@H](C)[C@@H](O)[C@H](N)[C@@H]2O)C[C@@H]2O[C@](O)(C[C@@H](O)C[C@@H](O)[C@H](O)CC[C@@H](O)C[C@@H](O)CC(=O)O[C@H]1C)C[C@H](O)[C@H]2C(=O)O,outcome,[1],inactive
same,outcome,[2],inactive
same,outcome,[3],inactive
same,outcome,[4],inactive
same,outcome,[5],inactive
same,outcome,[6],inactive
same,outcome,[7],inactive
same,outcome,[8],inactive
same,outcome,[9],inactive
same,outcome,[10],inactive
same,outcome,[11],inactive
same,outcome,[12],inactive
same,outcome,[13],inactive
same,outcome,[14],inactive
same,outcome,[15],inactive
same,outcome,[16],inactive
same,outcome,[17],inactive
same,outcome,[18],inactive
same,outcome,[19],inactive
same,outcome,[20],inactive
same,outcome,[21],inactive
same,outcome,[22],inactive
same,outcome,[23],inactive
same,outcome,[24],inactive
same,outcome,[25],inactive
same,outcome,[26],inactive
same,Potency,[27],inactive
same,outcome,[28],inactive
same,outcome,[29],inactive
same,Potency,[30],inactive
same,Potency,[31],inactive
same,outcome,[32],inactive
same,max response,[33],19.3%
same,outcome,[34],inactive
same,outcome,[35],inactive
same,activity change % (negative = inhibition),[36],2.02% (inactive)
same,Potency,[37],inactive
same,Potency,[38],inactive
same,outcome,[39],inactive
